High-throughput results deposited in PubChem BioAssay by National Center for Advancing Translational Sciences (NCATS).
Many of the other results were omitted from the sample, so hits are more common in it than they were.
AmpC detergent: inhibitors of E. coli AmpC beta-lactamase with detergent; AID 485294; Potency, µM (doses to about 114 µM), for the others: top-dose activity change, negative = inhibition, hits mostly inhibitors; 0.041% of 370,000 active; P00811; AmpC hydrolysis of nitrocefin, absorbance 480 nm, 0.01% Triton;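 further: potency means the concentration at half of the fitted maximal effect; 0% = no-compound wells and -100% = no-enzyme wells; nearly all actives have a fitted effect of over 25% in size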
Target sequence (P00811 whole entry, looked up): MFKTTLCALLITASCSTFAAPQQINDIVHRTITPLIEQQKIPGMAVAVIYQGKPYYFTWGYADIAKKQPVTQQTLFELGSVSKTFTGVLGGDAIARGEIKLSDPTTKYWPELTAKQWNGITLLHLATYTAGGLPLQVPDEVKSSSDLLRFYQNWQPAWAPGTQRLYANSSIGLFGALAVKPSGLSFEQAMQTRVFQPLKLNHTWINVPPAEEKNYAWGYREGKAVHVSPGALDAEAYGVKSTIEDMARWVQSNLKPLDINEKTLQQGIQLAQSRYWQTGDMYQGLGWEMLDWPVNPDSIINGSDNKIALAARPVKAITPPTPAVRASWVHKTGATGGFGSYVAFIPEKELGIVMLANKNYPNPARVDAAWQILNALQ
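20 mM phosphate pH 7.0 + 0.01% (detergent screen) or 0.0001% Triton X-100; 5.3 nM AmpC reagent; cpd preinc 15 min RT; nitrocefin (800 uM stock) to start; A480 q20 s × 4 min; Activity was normalised to no-enzyme and no-compound control wells.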
NS1 function inh: blocks influenza NS1 protein function | AID 2326 | Potency, µM (titrated, usually from 46.1 µM), for inactives: at the top dose activity, positive = more growth | 0.4% of 270,000 active; calls by dose curve; further: potency means the concentration at half of the fitted maximal effect; actives are rising curves; nearly all actives have a fitted effect of over 50% in size
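A cell-based growth assay was used: compounds that relieve NS1-induced slow growth of budding yeast raise OD600. Assay medium was yeast nitrogen base with ammonium sulphate and -URA supplement, pH 6.0, with 2% galactose.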
AmpC inh no detg: blocks E. coli AmpC beta-lactamase in detergent-free assay; Potency, µM (top dose mostly 57.1 µM), for the others: top-dose activity change, negative = inhibition, usual class: inhibitors; 0.52% of 330,000 active; P00811; AmpC nitrocefin hydrolysis, absorbance 480 nm, 0.0001% Triton;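 further: potency means the concentration at half of the fitted maximal effect; plate controls were no compound for no effect and no enzyme for full effect; nearly all actives have a fitted effect of over 20% in size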
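20 mM phosphate pH 7.0 + 0.01% (detergent screen) or 0.0001% Triton X-100; 5.3 nM AmpC reagent; cpd preinc 15 min RT; nitrocefin (800 uM stock) to start; A480 q20 s × 4 min; Activity was normalised to no-enzyme and no-compound control wells.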
Cycloheximide cs: affects cycloheximide protein synthesis inhibition readout, counter-screen; cell reporter, cycloheximide protein synthesis inhibition counterscreen; max response, %; 12% of 300,000 active; AID 2314; in the data active means max response mostly above about 13%, no sharp cut-off; inactive means mostly below about 14%; further: read at 38.3 µM for the half of the compounds with a filed dose; 0% is about no effect
Shiga toxin inh: inhibitors of Shiga toxin in Vero cells. Vero cells, Shiga toxin protein synthesis inhibition reporter. inhibition, % at 38.7 µM. 9.2% of 290,000 active; in the data active means inhibition mostly above about 28%, no sharp cut-off; inactive means mostly below about 43%; further: 0% is about no effect
* = called active by the depositor; u = inconclusive; x = not tested or not shown; + = active, no number; ! = not active in a repeat; [ ] = remark or other dose. Unless noted, the call rests on the fitted dose curve; in most records, active means well fitted curve in the direction sought with a large enough effect; inconclusive means small, poorly fitted or top-dose-only effect, or another doubt; inactive means no such curve, though single readings can be large; an effect the other way counts as inactive or inconclusive.

SMILES	AmpC detergent	NS1 function inh	AmpC inh no detg	Cycloheximide cs	Shiga toxin inh
Clc1ccc(CN=C2Nc3ccccc3CS2)cc1	-1.5%	-5.2%	-47.9%	33.7*	64.1*
O=C(Nc1ccc(CN2CCOCC2)cc1)c1ccc(-c2cccc([N+](=O)[O-])c2)o1	1.8%	-1.9%	121.8%	14.6	3.3
Cc1cc(Oc2ccccc2)nc(-c2ccccc2)n1	-5.5%	-38.4%	-22.1%	27.5*	20.2
O=C(CCN1C(=O)c2ccccc2C1=O)Nc1ccc(-c2nc3ccccc3s2)cc1	0.7%	-2.4%	-5.9%	33.2*	110.4*
CCOc1ccccc1NC(=O)C(=O)NCC(c1cccnc1)N1CCN(c2ccccc2)CC1 (stereo not drawn)	-2.7%	x	x	x	x
Cc1c(C(=O)O)oc2c(F)cccc12	-5.1%	x	-33.3%	-1.4	-3.2
CNc1oc(-c2ccc(COc3ccc(C)cc3)o2)nc1C#N	14.4%	x	x	x	x
O=C1CS(=O)(=O)N(Cc2cccc(F)c2)c2ccc(Br)cc21	12.1%	x	-48.4%	x	x
O=C(Nc1ccc2ccccc2c1)c1ccc(Cl)cc1	0.5%	13.4%	-13.1%	40.6*	68.1*
Cc1onc(-c2c(Cl)cccc2Cl)c1C(=O)Nc1nc(C(C)(C)C)cs1	-4.1%	9.4%	-43.0%	-1.1	20.1
CCOC(=O)c1ccccc1NC(=O)CSc1ccc(-c2sc(C)nc2C)nn1	-4.6%	x	x	x	x
O=[N+]([O-])c1ccccc1-c1nc(-c2ccc(Br)o2)no1	-5.2%	-4.0%	-22.0%	30.3*	88.4*
COc1ccc(-c2cc(CCCC(=O)NCCc3ccccc3)no2)cc1	-9.6%	-4.4%	20.0%	63.7*	66.7*
CCOC(=O)c1cc2c(ccn2C)n1CC(=O)N1C(C)CCCC1C (stereo not drawn)	8.1%	5.9%	2.4%	-1.2	8.5
CCOc1ccc(/C=C/C(=O)Oc2ccc(OC)cc2)cc1	-4.8%	15.8%	-14.4%	-3.6	-12.1
CCOC(=O)c1nn(-c2ccc(C)cc2)c(=O)c2c(N)scc12	-4.6%	7.2%	-47.9%	1.2	-4.1
COc1ccc(CNC(=O)c2cn(-c3cccc(OC)c3)c(=O)c3ccccc23)cc1	21.0%	x	x	x	x
CCC(=O)Nc1cccc(NC(=S)NC(=O)c2ccc(Cl)cc2)c1	u	7.1%	-26.0%	22.0*	24.0
CC1=CN2C(=N)/C(=C/c3ccc(Sc4ccc(C)cc4)o3)C(=O)N=C2S1	3.1%	-16.8%	-55.6%	23.1*	+
O=C1CC(c2ccc(Cl)cc2)CC(O)=C1C=NCCO (stereo not drawn)	1.2%	5.1%	-3.9%	-1.4	-1.0
O=C(Nc1cc2c(oc1=O)CCCC2=O)c1ccc(Cl)cc1	0.8%	-9.8%	-16.4%	19.7*	22.6
Cc1cc(C)c2c(CC(=O)Nc3ccc(S(=O)(=O)N4CCCC(C)C4)cc3)coc2c1 (stereo not drawn)	16.4%	x	x	x	x
Cc1cc(NC(=O)c2ccc(Cl)cc2)no1	-7.4%	-1.5%	-18.7%	31.9*	58.9*
Oc1ccc(/C=N/Nc2cc(N3CCOCC3)nc(N3CCOCC3)n2)cc1O	-6.3%	u	-41.8%	-0.7	-8.2
c1ccc2c(Nc3nc4c(s3)CCCC4)cccc2c1	-13.1%	-55.3%	-40.7%	45.1*	111.9*
SMILES	AmpC detergent	NS1 function inh	AmpC inh no detg	Cycloheximide cs	Shiga toxin inh
CC1CCc2c(sc3ncn(CCO)c(=O)c23)C1 (stereo not drawn)	-0.4%	-6.5%	-1.2%	37.9*	63.7*
N#Cc1c(/N=C/c2cc3ccccc3s2)sc2c1CCC2	0.0%	-1.7%	-16.7%	19.9*	32.9*
Cc1cc(=O)[nH]c2nnc(SCc3c(F)cccc3Cl)n12	-1.9%	x	x	x	x
O=C(CN1CCN(S(=O)(=O)c2ccccc2)CC1)Nc1ccnn1C1CCCC1	-4.7%	x	0.7%	x	x
CC(=O)c1ccc(NC(=O)c2noc(C)c2[N+](=O)[O-])cc1	-5.8%	-0.4%	-7.0%	31.2*	63.1*
CCc1nnc(NC(=O)CSc2nc3c([nH]c4ccccc43)c(=O)n2-c2ccc(Cl)cc2)s1	-2.4%	x	x	x	x
COc1ccc(/C=C/C(=O)NCc2ccccn2)cc1OC	-3.2%	1.7%	3.0%	11.5	-6.3
Cc1cc(/C=C(\C#N)C(=O)Nc2ccc(Cl)cc2)c(C)n1-c1ccc(N2CCOCC2)c([N+](=O)[O-])c1	-4.3%	16.1%	7.94µM*	-4.2	-3.4
Cc1ccccc1C(=O)N/N=C/c1cccc2ccccc12	-3.9%	-4.2%	-46.5%	16.2*	45.7*
Cc1ccc(CSc2nnc(SCC(=O)N/N=C/c3ccc(C(=O)O)cc3)s2)cc1	1.8%	3.0%	-39.1%	13.0*	36.7
COc1ccccc1CC(=O)NCc1ccc2c(c1)OCO2	5.2%	7.1%	-0.5%	15.6*	29.2*
Cc1cccc(/C=C(\C#N)c2nc3ccccc3c(=O)[nH]2)c1	12.6%	x	x	x	x
CCC(C)NC(=O)c1ccccc1-c1nc2ccccc2[nH]1 (stereo not drawn)	-2.2%	x	-18.7%	-1.6	-14.4
O=C(c1cc2cc(F)ccc2[nH]1)N1CCC2(CC1)OCCO2	-0.8%	6.1%	-6.9%	30.5*	50.5*
COc1ccc(OCC(=O)N2c3ccccc3CCc3ccccc32)cc1	u	-20.5%	-13.4%	0.8	-10.7
N#Cc1c(-c2ccccc2)ccnc1N1CCOCC1	-2.4%	7.1%	2.7%	11.5	29.8
CCOc1ccc(NC(=O)NCc2ccco2)cc1	8.2%	-2.1%	-13.9%	12.2*	24.9
Cc1ccc2oc(-c3ccc(Cl)c(NC(=O)c4ccc(-c5ccccc5[N+](=O)[O-])o4)c3)nc2c1	-5.9%	x	x	x	x
N#Cc1ccc(/C=C/C(=O)c2ccco2)cc1	-8.5%	-37.1%	9.0%	5.7	26.4
CC(C)NC(=O)C1CCCN(S(=O)(=O)c2ccc3c(ccn3C)c2)C1 (stereo not drawn)	16.2%	x	x	x	x
CCCCOc1cccc(/C=N/NC(=O)c2csc(C)c2C)c1	-14.1%	-7.9%	-35.5%	1.2	10.2
C/C(CC(=O)Nc1ccc(Cl)cc1C(F)(F)F)=N\NC(=O)c1cccs1	-7.7%	-30.1%	0.0%	54.3*	91.4*
CC(NC(=O)c1noc2c1CCCC2)c1ccccc1 (stereo not drawn)	-14.1%	-2.7%	-7.0%	13.6	65.4
Cc1ccc(C(=O)Cn2c(=N)n(N)c3ccccc32)cc1	-0.2%	23.7%	2.2%	46.2*	81.1*
CCn1c(SCC(=O)c2ccc3ccccc3c2)nnc1-c1ccco1	3.5%	-14.7%	-13.5%	2.6	1.6
SMILES	AmpC detergent	NS1 function inh	AmpC inh no detg	Cycloheximide cs	Shiga toxin inh
O=C(CCn1c(=O)sc2ccccc21)NCc1ccc2c(c1)OCO2	0.6%	-7.4%	-21.5%	12.0*	6.4
Cc1ccc(N2C(=O)/C(=C/c3ccco3)SC2=S)cc1	u	10.4%	-24.6%	15.7*	1.9
O=C(Nc1nnc(S(=O)(=O)N2CCCCCC2)s1)c1ccccc1F	-8.1%	-67.9%	-38.8%	11.3*	17.5
COc1ccccc1NC(=O)c1ccccc1NC(=O)c1ccccn1	u	x	-43.2%	x	x
c1ccc(N2CCN(c3ccccc3)C2c2cccs2)cc1	-5.1%	0.8%	-45.3%	30.1*	93.7*
CCOC(=O)N1CCN(C(=O)CSCC(=O)Nc2nc(-c3ccc(Cl)s3)cs2)CC1	-8.2%	-13.4%	-13.7%	13.7*	-15.2
